Screening data as filed in PubChem BioAssay.
Tb PYK inh = blocks Trypanosoma brucei pyruvate kinase; TbPYK enzyme, Kinase-Glo Plus ATP luminescence, 45 min; Q57TT1; Potency, µM (titrated, usually from 76.8 µM), hits mostly inhibitors; AID 624173; 410,000 compounds, 0.12% hits; active = well fitted curve in the direction sought with a large enough effect; inconclusive = small, poorly fitted or top-dose-only effect, or another doubt; inactive = no such curve, though single readings can be large; an effect the other way counts as inactive or inconclusive; also: nearly all actives have a fitted effect of over 50% in size
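TbPYK + substrate in 50 mM TEA pH 7.2, 100 mM KCl, 10 mM MgCl2, 0.05% BSA, 0.01% Tween-20; cpd pinned; ADP 130 uM final; 45 min RT; Kinase-Glo Plus 10 min; luminescence endpoint.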
CHX counter = counter-screen hit for Shiga toxin inhibitors, cycloheximide | cell reporter, cycloheximide protein synthesis inhibition counterscreen | max response, % | 300,000 compounds, 12% hits | AID 2314; in the data active = max response mostly above about 13%, no sharp cut-off; inactive = mostly below about 14%; also: read at 38.3 µM for the half of the compounds with a filed dose
Shiga inhibitor = blocks Shiga toxin action in Vero cells; Vero cells, Shiga toxin protein synthesis inhibition reporter; inhibition, % at 38.7 µM; 290,000 compounds, 9.2% hits; in the data active = inhibition mostly above about 28%, no sharp cut-off; inactive = mostly below about 43%
SARS PLP yeast = blocks SARS-CoV papain-like protease in a yeast assay | S. cerevisiae expressing SARS-CoV PLpro, growth rescue | Potency, µM (highest dose often 32.9 µM), hits mostly activators | AID 485353 | 330,000 compounds, 0.19% hits; also: nearly all actives have a fitted effect of over 55% in size
NS1 inh = inhibitors of influenza NS1 protein function. AID 2326. 270,000 compounds, 0.4% hits. Potency, µM (highest dose often 46.1 µM); also: actives are rising curves; nearly all actives have a fitted effect of over 50% in size
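Read-out: OD600 growth recovery of NS1-expressing budding yeast. Cells grown overnight at 30C in -URA glucose medium, washed, resuspended and diluted 1:100 in 2% galactose assay medium, pH 6.0. Same strain lacking NS1 served as positive control.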
LmPK inh = LmPK (Leishmania mexicana) enzyme inhibition; Q27686; purified LmPK, Kinase-Glo ATP luminescence, 1 h; Potency, µM (top dose mostly 57.5 µM), usual class: inhibitors; 290,000 compounds, 0.37% hits; AID 1721; active = well fitted curve in the direction sought with a large enough effect; inconclusive = small, poorly fitted or top-dose-only effect, or another doubt; inactive = no such curve, though single readings can be large; an effect the other way counts as inactive or inconclusive
Target sequence (Q27686 whole entry, looked up): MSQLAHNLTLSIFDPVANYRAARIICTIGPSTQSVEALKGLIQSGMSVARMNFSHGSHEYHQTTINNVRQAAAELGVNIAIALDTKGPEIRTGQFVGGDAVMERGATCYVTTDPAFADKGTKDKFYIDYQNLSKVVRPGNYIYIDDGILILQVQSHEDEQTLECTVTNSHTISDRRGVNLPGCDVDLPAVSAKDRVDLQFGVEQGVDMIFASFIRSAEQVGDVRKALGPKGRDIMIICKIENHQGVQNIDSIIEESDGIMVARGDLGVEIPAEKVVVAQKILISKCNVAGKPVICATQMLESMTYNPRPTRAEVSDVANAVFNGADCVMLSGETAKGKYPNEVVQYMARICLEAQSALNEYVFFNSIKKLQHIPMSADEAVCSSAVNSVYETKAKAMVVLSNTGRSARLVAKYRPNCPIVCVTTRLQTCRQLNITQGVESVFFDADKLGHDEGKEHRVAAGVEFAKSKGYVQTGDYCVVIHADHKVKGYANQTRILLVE
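Kinase-Glo luminescence read after 1 h RT reaction of 0.1 nM LmPK with 0.5 mM PEP and 0.1 mM ADP. Activity scaled between uninhibited and enzyme-free controls.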
A number is an active result; - = inactive; ? = inconclusive; . = no result given; [ ] = remark or other dose. Shown is part of a subset that was picked to be rich in hits. Unless noted, calls follow the shape of the full dose curve.

SMILES	Tb PYK inh	CHX counter	Shiga inhibitor	SARS PLP yeast	NS1 inh	LmPK inh
Cc1cc(/C=N/NC(N)=S)c(C)n1-c1cccc(Cl)c1	-	-	-	-	.	-
C[Si](C)(C)O[Si](C)(C)C	-	.	.	.	.	.
COc1cccc(OCc2cc(/C=N/Nc3ccc(C(=O)O)cc3)ccc2OC)c1	-	41.1	53.4	-	-	-
O=C(N/N=C/c1cccnc1)c1ccc(F)cc1	-	11.3	-	-	-	-
C=CCCC(=O)N1CCC(n2nccc2NC(=O)c2ccc(OC)cc2)CC1	-	37	-	-	-	-
Fc1ccc(F)c(C2=NNC(=Nc3ccccc3F)SC2)c1	-	130	150	-	-	-
Cc1cccc(C)c1NC(=O)c1cnn(-c2ccccc2)c1C	-	-	-	-	-	-
O=C(Nc1ccccc1C(F)(F)F)c1noc2c1CCCC2	-	.	.	.	.	.
CN(C(=O)COC(=O)c1n[nH]c2ccccc12)c1ccccc1	-	26.7	-	-	-	-
COc1cc(OC)c2c(=O)cc(-c3cccnc3)oc2c1	-	-	-	-	-	-
COc1ccc(/C(C)=N/Nc2cccc(C(=O)O)c2)cc1OC	-	104	187	-	.	-
COc1ccc(C(=O)c2ccc(CC#N)s2)cc1	-	24	68	-	-	-
Cc1ccc(NC(=O)NCc2ccccn2)cc1	-	35	75	-	-	-
O=C1COc2ccc(OCc3ccc(F)cc3)cc21	-	51.0	100.9	-	-	-
Cc1ccccc1C(=O)NCCOc1ccccc1Cl	-	36	.	-	-	-
Fc1ccc(-c2nnc(-c3ccc(Cl)cc3Cl)o2)cc1	-	22.4	42.7	-	-	-
O=c1[nH]c(=S)n(C2CC2)c(O)c1/C=N/Nc1cccc2ccccc12	-	25.2	72.4	-	?	-
CC[C@H](NC(C)C)[C@H](O)c1ccc(O)c(O)c1	-	.	.	.	.	.
CCN(CC)S(=O)(=O)c1cc(C(=O)Oc2cccc(-c3cnc4ccccc4n3)c2)ccc1Br	-	61	65	-	-	-
C=CCN(CC=C)C(=O)c1ccc2nc(Cc3ccc(OC)c(OC)c3)oc2c1	-	17	-	-	-	-
C[C@@H](/C=C/c1ccc2ccccc2c1)C1COC(=O)C[C@H]1O (some centres undefined)	.	-	-	.	.	.
Nc1ccc(N2CCN(c3ccccc3)CC2)c(F)c1	-	14	57	-	-	-
Cc1cccc(-n2c(CNC(=O)c3cccc(F)c3)nnc2SCC(=O)Nc2ccccc2F)c1	-	.	.	.	.	.
CC(C)N1CCN(Cc2coc3ccccc3c2=O)CC1CCO (centres undefined)	-	17	-	-	-	-
COc1ccc(-c2cnn3c(N)c(S(=O)(=O)C(C)(C)C)cnc23)cc1	-	32	-	-	-	-
SMILES	Tb PYK inh	CHX counter	Shiga inhibitor	SARS PLP yeast	NS1 inh	LmPK inh
COc1cccc2cc(C(=O)Nc3ccc(C)cc3)c(=O)oc12	-	.	.	.	.	.
Cc1ccc2nc3c(nc2c1)-c1ccccc1C3=O	-	19.6	32.0	-	-	-
COCCN(Cc1cc2cc(C)cc(C)c2nc1Cl)C(=O)Nc1ccccc1	-	16	-	-	-	-
COc1ccccc1NS(=O)(=O)c1ccc(C)c(C(=O)Nc2cc(C)on2)c1	-	.	.	-	.	.
Cc1cc(C)c(S(=O)(=O)Nc2ccc(-c3ccc(N4CCCCC4)nn3)cc2)c(C)c1	-	.	.	.	.	.
Cc1cccc(N2CCN(C(=O)c3cccs3)CC2)c1C	-	-	-	-	-	-
COc1cccc(NC(=S)NCc2ccc(F)cc2)c1	-	14	-	-	-	-
COc1ccc(NC(=O)Cc2nc3ccccc3[nH]2)cc1	-	-	-	-	?	-
Cc1cc2oc(C(=O)Nc3ccc(S(=O)(=O)N(C)Cc4ccccc4)cc3)cc(=O)c2cc1C	-	.	.	.	.	.
Cc1[nH]c2ccccc2c1C1=CC(=O)C=CC1=O	4µM	.	.	.	.	.
Cc1cc(F)ccc1NCc1ccccc1-c1nnc(-c2ccccc2Cl)o1	-	.	.	.	.	.
c1cc2c(cc1-c1csc(NNC3=NCCCCC3)n1)OCCO2	-	37	55	-	.	-
N#C/C(=N\Nc1ccc(S(=O)(=O)N2CCCCC2)cc1)C(N)=S	-	-	-	-	-	-
CN(CC(=O)NC1CCCCCC1)S(=O)(=O)c1ccc(F)cc1	-	-	-	-	-	-
Cc1cc(-c2nnc(CCC(=O)NCc3ccc(F)c(F)c3)o2)no1	-	-	-	-	-	-
COc1ccc(-c2nc(-c3ccc(Br)o3)no2)cc1OC	-	19	35	-	-	-
O=C(CSc1ncn[nH]1)Nc1ccc(OCc2ccccc2)cc1	-	34	145	-	.	-
COc1ccccc1C1=NNC(=NCc2ccccc2)SC1	-	31	33	-	.	-
C/C(=N\NC(=S)NC(C)C)c1ccc(Cl)s1	-	-	-	?	-	-
O=C(CN1CCc2ccccc2C1)Nc1ccccc1C(F)(F)F	-	-	-	-	-	-
C=C[C@@H](C)N(Cc1ccc(OC)cc1)S(=O)(=O)N(Cc1ccccc1)[C@H](C=C)C(C)C	-	.	.	-	.	.
Cc1ccc(NC(=O)N2CCN(C)CC2)cc1NC(=O)N1CCN(C)CC1	-	12	-	-	-	-
COc1ccc(-c2nnc(SCC(=O)NCc3ccco3)o2)cc1	-	22	92	-	-	-
CC(=O)Nc1ccc(CN(C)c2c(C)nc3ccc(C(=O)NCCCN4CCCC4=O)cn23)cc1	-	.	.	.	.	.
COCCN(Cc1nc(-c2ccc(-c3ccccc3)cc2)oc1C)C(C)C	-	31.0	38.2	-	-	-
SMILES	Tb PYK inh	CHX counter	Shiga inhibitor	SARS PLP yeast	NS1 inh	LmPK inh
CC1(C(=O)NS(=O)(=O)C2CC2)CCCN(C(=O)Cc2ccc3ccccc3c2)C1 (centres undefined)	-	.	.	.	.	.
CCOc1ccc(NS(=O)(=O)c2ccc(NC(=O)c3ccccn3)cc2)cc1	-	.	.	-	.	.
COc1ccccc1N1CCN(C(=O)CN2C(=O)COc3ccc(S(=O)(=O)N4CCOCC4)cc32)CC1	-	.	.	.	.	.
CC(=O)NNc1ncnc2c1cnn2-c1ccc(C)cc1	-	37	86	-	.	-
CCCc1cc(=O)[nH]c(SCC(=O)Nc2ccc(Cl)c(S(=O)(=O)N3CCOCC3)c2)n1	-	.	.	-	.	.
C=CCc1c(C)nc2c(-c3ccccc3)cnn2c1N1CCOCC1	-	58.3	84.0	-	-	-
Cc1cc2nc(-c3ccc[nH]c3=O)n(Cc3cccc(F)c3)c2cc1C	-	-	-	-	-	-
COc1ccc(C(=O)Nc2cccc(NC(=O)c3ccc(OC)c(OC)c3)n2)cc1OC	-	22.3	39.1	-	-	-
COCCNC(=O)c1cc(-c2cccc(OC)c2)on1	-	42	74	-	-	-
